Sampled rows, rich in hits. Any-hit rate of the full collection: about 1.4%.
CFTR F508del cor = CFTR F508del correction in bronchial cells. CFBE cells, YFP halide quenching; stimulated with forskolin plus potentiator P3; % fluorescence drop versus neutral controls. activity (quench increase), % at 7.58 µM. actives 0.36% (n = 350,000). AID 720511;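 active = mean added fluorescence quench of at least 8% versus neutral control, with both replicates also reaching 8%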;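 also: cells transiently co-express mutant CFTR-F508del with the halide-sensitive YFP; corrector assay measuring rescue of mutant channel to the surface after 24 h compound exposure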
C2C12 statin = suppressors of simvastatin-induced myotoxicity in C2C12 myotubes; ATP luminescence, 48 h; scaled: DMSO 0, geranylgeraniol control 100; rescue of ATP level, % at 7.49 µM; actives 0.78% (n = 330,000); AID 602340;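 active = mean ATP rescue above about 67%, or every replicate alone reaching that limit, limit read from the data, passing the limit was not always enough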;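 also: myotubes were challenged with 10 µM simvastatin during compound exposure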
ARNT TACC3 PPI = disrupts binding between human ARNT and TACC3 | Q9Y6A5 | AlphaScreen His-ARNT PAS-B/GST-TACC3 binding, luminescence; TACC3 fragment carries E629A point mutation | inhibition, % at 9.99 µM | actives 0.66% (n = 390,000) | AID 623870;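 active = mean inhibition of replicates at least 50% and at least half of replicates each reaching 50%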
PglD DTNB = inhibitors of Campylobacter jejuni PglD acetyltransferase; purified PglD enzyme, DTNB colorimetric CoA detection; inhibition, % at 12.5 µM; actives 0.098% (n = 360,000); in the data active = inhibition above about 16%, passing the limit was not always enough
Each line names hits and unclear results; the compound was inactive in the other large screens; ! = not confirmed by another sample.

C=CCn1c(SCC(=O)Nc2cccc(C)c2)nnc1-c1cnccn1	none (no result: CFTR F508del cor)
COCC(=O)N1CCC2(CC1)CN(C(=O)NC1CCCC1)[C@H](CO)c1c2c2ccc(OC)cc2n1C	none (no result: C2C12 statin, ARNT TACC3 PPI, PglD DTNB)
COc1ccc2c3c([nH]c2c1)[C@@H](CO)N(C(=O)C1CCC1)CC31CCN(S(C)(=O)=O)CC1	none (no result: C2C12 statin, ARNT TACC3 PPI, PglD DTNB)
N#Cc1ccc(-c2ccc3c(c2)[C@H]2[C@H](CCN2C(=O)C2CCC2)[C@H](CO)N3)cc1	none (no result: C2C12 statin, ARNT TACC3 PPI, PglD DTNB)
S=c1sc2c(Cl)ncnc2n1-c1ccccc1	ARNT TACC3 PPI 69
CC(C)NC(=O)N(C)C[C@H]1Oc2ccc(NS(=O)(=O)c3cn(C)cn3)cc2CC(=O)N([C@@H](C)CO)C[C@@H]1C	none
COc1ccc(C#Cc2cnc3c(c2)C(=O)N([C@H](C)CO)C[C@H](C)[C@H](CN(C)C(=O)Nc2cccc(OC)c2)O3)cc1	none (no result: ARNT TACC3 PPI, PglD DTNB)
CC(C(=O)O)n1c(C(F)(F)F)nc2ccccc21 (configuration not stated)	C2C12 statin 131.8 (no result: CFTR F508del cor)
COC(=O)C[C@H]1CC[C@@H]2[C@@H](COc3ccc(NC(=O)c4cscn4)cc3C(=O)N2C)O1	none
COc1ccc(-c2n[nH]c(C)c2-c2cc(OC)ccc2O)cc1	C2C12 statin 134.0 (no result: CFTR F508del cor)
C[C@@H]1CN([C@H](C)CO)C(=O)Cc2cc(NC(=O)Cn3cnnn3)ccc2O[C@H]1CN(C)C(=O)Nc1ccc(F)cc1	none (no result: ARNT TACC3 PPI, PglD DTNB)
Cc1ccc(NC(=O)CC2COc3ccccc3O2)cc1 (configuration not stated)	C2C12 statin 113 (no result: CFTR F508del cor)
CO[C@@H]1CN(C)C(=O)c2ccc(NS(C)(=O)=O)cc2OC[C@@H](C)N(C(=O)C2CCOCC2)C[C@H]1C	PglD DTNB 18
O=C(NCC1CC1)[C@@H]1[C@@H](CO)[C@@H]2Cn3c(cccc3=O)[C@@H]2N1C(=O)Nc1ccccc1	none (no result: CFTR F508del cor, ARNT TACC3 PPI, PglD DTNB)
C[C@H]1CN([C@@H](C)CO)C(=O)c2cc(NC(=O)Nc3ccc(C(F)(F)F)cc3)ccc2O[C@@H]1CN(C)C(=O)Nc1ccc2c(c1)OCO2	none
CC(=O)NC(=S)Nc1ccc(NC(=S)NC(=O)/C=C/c2ccco2)cc1	CFTR F508del cor 14.0 (no result: C2C12 statin, PglD DTNB)
CC(=O)NC(c1ccco1)c1ccc2cccnc2c1O (configuration not stated)	ARNT TACC3 PPI 63 (no result: CFTR F508del cor)
c1ccc(Cn2nnnc2CN2CCN(c3ncccn3)CC2)cc1	C2C12 statin 140.2 (no result: CFTR F508del cor)
O=C1NN(c2ccccc2)C(=O)C1=Cc1ccccc1	none (no result: ARNT TACC3 PPI)
Cc1ccnc(N2C(=O)c3cccc4c([N+](=O)[O-])ccc(c34)C2=O)c1	CFTR F508del cor 23, C2C12 statin inconclusive
O=C(Cc1ccccn1)NCC[C@@H]1CC[C@H](NC(=O)Nc2ccc(C(F)(F)F)cc2)[C@@H](CO)O1	CFTR F508del cor 14.2
O=C(CC1CC1)N1[C@@H](CO)[C@H](c2ccccc2)C12CN(Cc1ccncc1)C2	none (no result: C2C12 statin, ARNT TACC3 PPI, PglD DTNB)
CC(=O)N(C)C[C@H]1Oc2ncc(C#Cc3ccccc3F)cc2C(=O)N([C@H](C)CO)C[C@@H]1C	none
COc1ccc(S(=O)(=O)N2CCN(CCOc3ccccc3Cl)CC2)cc1OC	CFTR F508del cor 17.5 (no result: ARNT TACC3 PPI, PglD DTNB)
COc1ccc(S(=O)(=O)Nc2ccc3c(c2)CC(=O)N([C@H](C)CO)C[C@@H](C)[C@H](CN(C)Cc2ccccc2)O3)cc1	C2C12 statin 72
Cn1c(-c2ccc(F)cc2)cnc1NCc1ccc(F)cc1	C2C12 statin 121.6 (no result: CFTR F508del cor)
CC1(C)Cc2ccccc2C2=NNC(=O)C2=N1	ARNT TACC3 PPI 61
C/C(=N\OC(=O)NC(C)C)c1sc(-c2ccc(Cl)cc2)nc1C	C2C12 statin 71 (no result: CFTR F508del cor)
COC(=O)c1cn(C(=O)c2ccccc2Cl)c2ccccc12	none (no result: C2C12 statin, PglD DTNB)
COc1ccc(C(=O)NCCN(C)C)c2nc3ccccc3cc12	CFTR F508del cor 15 (no result: C2C12 statin, PglD DTNB)
Cc1cc(NCc2ccccn2)n2ncc(-c3ccc(Cl)cc3)c2n1	none (no result: C2C12 statin)
CCN(CC(=O)Nc1c(F)cccc1F)C(=O)C1CC1	CFTR F508del cor 8.4 (no result: ARNT TACC3 PPI)
CCCC(=O)N1CC2(C1)CN(C(=O)CC1CC1)[C@@H](CO)c1c2c2ccc(OC)cc2n1C	none (no result: C2C12 statin, ARNT TACC3 PPI, PglD DTNB)
COc1cccc(S(=O)(=O)Nc2ccc3c(c2)[C@H]2C[C@H](CC(=O)NCc4ccccc4F)O[C@@H](CO)[C@H]2O3)c1	none
O=C1CSC(=S)N1N=Cc1cccc(OCc2ccccc2)c1	none (no result: ARNT TACC3 PPI)
S=c1[nH]nc(-c2ccccn2)n1/N=C/c1ccc(-c2ccccc2Cl)o1	ARNT TACC3 PPI 56 (no result: C2C12 statin, PglD DTNB)
COc1ccccc1/C=C/C=O	none (no result: C2C12 statin)
O=C(C[C@H]1CC[C@@H](NS(=O)(=O)c2ccc(F)cc2)[C@H](CO)O1)NC1CCC1	ARNT TACC3 PPI 30.5
Cc1cccc(N2CCN(C(=O)C3(S(=O)(=O)c4ccc(Cl)cc4)CC3)CC2)c1C	ARNT TACC3 PPI 50 (no result: PglD DTNB)
CC(C)CC(OC(=O)c1cccs1)C(=O)NCc1ccco1 (configuration not stated)	none (no result: CFTR F508del cor)
N#Cc1ccccc1/C=N/Nc1nc(-c2ccccc2)c2cc(Br)ccc2n1	C2C12 statin 98.9 (no result: CFTR F508del cor)
COc1cc(/C(C#N)=C/c2ccccc2)c([N+](=O)[O-])cc1OC	C2C12 statin 84 (no result: CFTR F508del cor)
O=C(CC(=O)NCc1cccnc1)NCc1cccnc1	C2C12 statin 111.0 (no result: CFTR F508del cor)
CCCNc1nc2ccccc2c(=O)[nH]1	none
COc1cccc(NC(=O)N(C)C[C@@H]2OCc3ccccc3-c3c(n(C)c4ccccc34)C(=O)N([C@@H](C)CO)C[C@@H]2C)c1	none
O=C(c1cnn2c(C(F)F)cc(-c3ccccc3)nc12)N1CCc2ccccc21	C2C12 statin 118.0 (no result: CFTR F508del cor, ARNT TACC3 PPI)
Cc1ccc(CNC(=O)Cc2ccc(-n3cccc3)cc2)cc1	none (no result: CFTR F508del cor, C2C12 statin)
C[C@@H]1CN([C@H](C)CO)C(=O)c2cccc(NS(C)(=O)=O)c2O[C@@H]1CN(C)CC1CC1	none (no result: ARNT TACC3 PPI)
CC(=O)Nc1cccc(Oc2nc(C(F)(F)F)nc3ccccc23)c1	none
Clc1ccc(-c2cnnc(-c3ccccn3)n2)cc1	ARNT TACC3 PPI 61
Cc1oc(-c2ccc(F)cc2)nc1CN(Cc1ccccn1)CC1CCCO1 (configuration not stated)	ARNT TACC3 PPI 50
CCC(OC(=O)c1cccs1)C(=O)NCc1ccco1 (configuration not stated)	C2C12 statin 102 (no result: CFTR F508del cor)
C[C@H](CO)N1C[C@H](C)[C@@H](CN(C)Cc2ccc3c(c2)OCO3)OCCCC[C@H](C)Oc2ccc(NC(=O)CCCN(C)C)cc2C1=O	none
